Test results: PubChem BioAssay AID1159580 (chemical genetic matrix, 2015)
About 2,000 (36%) of roughly 5,500 compounds were called active. About 18% were inconclusive and are not listed. The list shows a part of the results. A number with no mark means an inactive call. Cut-off read from the data, not from the text of the source: active = normalized growth mostly below about 0.91 (no sharp cut-off); inconclusive = no clear call, values can overlap the other calls; inactive = mostly above about 0.92.

Experiment: chemical genetic growth profiling, strain panel (AID 1159580);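 note: tested at 20 µM; growth read once vehicle control cultures reached saturation at 30 °C; 1 = growth at the plate median or of vehicle wells; lower values mean less growth of the strain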
Conditions: S. cerevisiae deletion strains, growth OD
[1] = locus YAL040C, strain CLN3, hits give low values
[2] = locus YCL061C, strain MRC1 (second series), hits give low values
[3] = locus YDR363W, strain ESC2, hits give low values
[4] = locus YER002W, strain NOP16, hits give low values
[5] = locus YNL153C, strain GIM3, hits give low values
[6] = locus YNL175C, strain NOP13, hits give low values
[7] = locus YNL197C, strain WHI3, hits give low values
[8] = locus YNL224C, strain SQS1, hits give low values
[9] = locus YNL322C, strain KRE1, hits give low values
[10] = locus YOR083W, strain WHI5 (second series), hits give low values

Question: Which results are given for CCCC(=O)NCCc1c2n(c3ccc(OC)cc13)Cc1ccccc1-2?
Answer: normalized growth (locus YAL013W, strain DEP1, hits give low values): 0.986; normalized growth [1]: 1.08; normalized growth [2]: 1.01; normalized growth (locus YDR150W, strain NUM1, hits give low values): 1; normalized growth [3]: 0.993; normalized growth [4]: 0.995; normalized growth (locus YNL128W, strain TEP1, hits give low values): 0.983; normalized growth [5]: 0.754 (active); normalized growth [6]: 0.964; normalized growth [7]: 0.97; normalized growth [8]: 0.963; normalized growth [9]: 0.995; normalized growth [10]: 0.686 (active); normalized growth (locus YPL055C, strain LGE1, hits give low values): 1.01; normalized growth (locus YPL241C, strain CIN2, hits give low values): 1.01

Question: Which normalized growth [1] does the source give for CCCC(=O)NCCc1c2n(c3ccc(OC)cc13)CCCc1ccccc1-2 here?
Answer: 0.991

Question: What about the normalized growth [2] of the same compound?
Answer: 1.01

Question: What about the normalized growth [3] of the same compound?
Answer: 0.998

Question: What about the normalized growth [4] of the same compound?
Answer: 0.996

Question: And the normalized growth (locus YGR078C, strain PAC10, hits give low values)?
Answer: 1.01

Question: What about the normalized growth (locus YJR075W, strain HOC1, hits give low values) of the same compound?
Answer: 0.995

Question: What about the normalized growth (locus YMR307W, strain GAS1, hits give low values) of the same compound?
Answer: 1.01

Question: And the normalized growth [5]?
Answer: 0.984

Question: What about the normalized growth [6] of the same compound?
Answer: 0.99

Question: What about the normalized growth [7] of the same compound?
Answer: 0.995

Question: What about the normalized growth [8] of the same compound?
Answer: 0.984

Question: What about the normalized growth [9] of the same compound?
Answer: 1.01

Question: And the normalized growth [10]?
Answer: 0.972

Question: With CC[C@H]1OC(=O)C[C@@H](O)[C@H](C)[C@@H](O[C@@H]2O[C@H](C)[C@@H](O[C@H]3C[C@@](C)(O)[C@@H](O)[C@H](C)O3)[C@H](N(C)C)[C@H]2O)[C@@H](CC=O)C[C@@H](C)C(=O)/C=C/C(C)=C/[C@@H]1CO[C@@H]1O[C@H](C)[C@@H](O)[C@@H](OC)[C@H]1OC as the compound, how does the normalized growth (locus YAL021C, strain ccr4, hits give low values) read?
Answer: 1.01

Question: And the normalized growth (locus YAL026C, strain drs2, hits give low values)?
Answer: 0.986

Question: What about the normalized growth (locus YAL030W, strain snc1, hits give low values) of the same compound?
Answer: 0.997

Question: And the normalized growth (locus YBL061C, strain skt5, hits give low values)?
Answer: 0.986

Question: And the normalized growth (locus YBR009C, strain hhf1, hits give low values)?
Answer: 1

Question: And the normalized growth (locus YBR023C, strain chs3, hits give low values)?
Answer: 0.988

Question: And the normalized growth (locus YBR171W, strain sec66, hits give low values)?
Answer: 0.987

Question: And the normalized growth (locus YBR231C, strain swc5, hits give low values)?
Answer: 0.989

Question: And the normalized growth (locus YBR279W, strain paf1, hits give low values)?
Answer: 0.994

Question: What about the normalized growth (locus YCL011C, strain gbp2, hits give low values) of the same compound?
Answer: 0.995

Question: What about the normalized growth (locus YCL016C, strain dcc1, hits give low values) of the same compound?
Answer: 1

Question: What about the normalized growth (locus YCL061C, strain MRC1, hits give low values) of the same compound?
Answer: 1.01

Question: And the normalized growth (locus YCL069W, strain vba3, hits give low values)?
Answer: 0.992

Question: And the normalized growth (locus YCR088W, strain abp1, hits give low values)?
Answer: 1

Question: What about the normalized growth (locus YDL005C, strain med2, hits give low values) of the same compound?
Answer: 0.986

Question: What about the normalized growth (locus YDL040C, strain nat1, hits give low values) of the same compound?
Answer: 0.99

Question: What about the normalized growth (locus YDR001C, strain nth1, hits give low values) of the same compound?
Answer: 0.997

Question: And the normalized growth (locus YDR069C, strain doa4, hits give low values)?
Answer: 0.995

Question: And the normalized growth (locus YDR137W, strain rgp1, hits give low values)?
Answer: 1.03

Question: And the normalized growth (locus YDR159W, strain sac3, hits give low values)?
Answer: 0.971

Question: And the normalized growth (locus YDR195W, strain ref2)?
Answer: 0.975

Question: And the normalized growth (locus YDR297W, strain sur2, hits give low values)?
Answer: 0.995

Question: What about the normalized growth (locus YDR334W, strain swr1, hits give low values) of the same compound?
Answer: 0.994

Question: What about the normalized growth (locus YDR335W, strain msn5, hits give low values) of the same compound?
Answer: 0.98

Question: And the normalized growth (locus YDR392W, strain spt3, hits give low values)?
Answer: 1.02

Question: What about the normalized growth (locus YEL003W, strain gim4, hits give low values) of the same compound?
Answer: 0.992

Question: And the normalized growth (locus YEL037C, strain rad23, hits give low values)?
Answer: 0.99

Question: And the normalized growth (locus YEL061C, strain CIN8 (second series), hits give low values)?
Answer: 0.992

Question: And the normalized growth (locus YER015W, strain faa2, hits give low values)?
Answer: 0.99

Question: What about the normalized growth (locus YER016W, strain bim1, hits give low values) of the same compound?
Answer: 0.991

Question: And the normalized growth (locus YER111C, strain swi4, hits give low values)?
Answer: 0.98

Question: What about the normalized growth (locus YER155C, strain BEM2 (second series), hits give low values) of the same compound?
Answer: 0.993

Question: What about the normalized growth (locus YFR010W, strain ubp6, hits give low values) of the same compound?
Answer: 0.988

Question: What about the normalized growth (locus YGL167C, strain pmr1, hits give low values) of the same compound?
Answer: 0.986

Question: What about the normalized growth (locus YGL173C, strain kem1, hits give low values) of the same compound?
Answer: 0.986

Question: What about the normalized growth (locus YGL227W, strain vid30, hits give low values) of the same compound?
Answer: 0.988

Question: What about the normalized growth (locus YGL240W, strain doc1, hits give low values) of the same compound?
Answer: 0.992

Question: And the normalized growth (locus YGL253W, strain hxk2, hits give low values)?
Answer: 0.98

Question: And the normalized growth (locus YHR013C, strain ard1, hits give low values)?
Answer: 0.985

Question: And the normalized growth (locus YHR027C, strain rpn1, hits give low values)?
Answer: 0.995

Question: And the normalized growth (locus YHR030C, strain SLT2, hits give low values)?
Answer: 0.953

Question: And the normalized growth (locus YHR079C, strain IRE1, hits give low values)?
Answer: 0.948

Question: What about the normalized growth (locus YHR142W, strain chs7, hits give low values) of the same compound?
Answer: 0.965

Question: What about the normalized growth (locus YJL092W, strain hpr5, hits give low values) of the same compound?
Answer: 0.986

Question: What about the normalized growth (locus YJL095W, strain BCK1 (second series), hits give low values) of the same compound?
Answer: 0.991

Question: And the normalized growth (locus YJL095W, strain BCK1, hits give low values)?
Answer: 0.962

Question: And the normalized growth (locus YJL115W, strain asf1, hits give low values)?
Answer: 0.983

Question: What about the normalized growth (locus YJL129C, strain trk1, hits give low values) of the same compound?
Answer: 0.971

Question: And the normalized growth (locus YJL154C, strain vps35, hits give low values)?
Answer: 0.994

Question: What about the normalized growth (locus YJL164C, strain tpk1, hits give low values) of the same compound?
Answer: 0.998

Question: What about the normalized growth (locus YJL166W, strain qcr8, hits give low values) of the same compound?
Answer: 0.991

Question: And the normalized growth (locus YJL187C, strain SWE1, hits give low values)?
Answer: 0.995

Question: And the normalized growth (locus YJR066W, strain TOR1, hits give low values)?
Answer: 0.918

Question: And the normalized growth (locus YKL160W, strain elf1, hits give low values)?
Answer: 0.993

Question: What about the normalized growth (locus YKR026C, strain gcn3, hits give low values) of the same compound?
Answer: 0.991

Question: And the normalized growth (locus YKR091W, strain srl3, hits give low values)?
Answer: 0.989

Question: What about the normalized growth (locus YLL001W, strain dnm1, hits give low values) of the same compound?
Answer: 0.977

Question: What about the normalized growth (locus YLL026W, hits give low values) of the same compound?
Answer: 0.995

Question: And the normalized growth (locus YLL041C, strain sdh2, hits give low values)?
Answer: 0.992

Question: What about the normalized growth (locus YLR027C, strain aat2, hits give low values) of the same compound?
Answer: 0.998

Question: And the normalized growth (locus YLR113W, strain HOG1, hits give low values)?
Answer: 0.954

Question: What about the normalized growth (locus YLR221C, strain rsa3, hits give low values) of the same compound?
Answer: 1

Question: What about the normalized growth (locus YLR258W, strain gsy2, hits give low values) of the same compound?
Answer: 0.995

Question: And the normalized growth (locus YLR262C, strain YPT6 (second series), hits give low values)?
Answer: 0.989

Question: What about the normalized growth (locus YLR320W, strain mms22, hits give low values) of the same compound?
Answer: 0.994

Question: What about the normalized growth (locus YLR342W, strain FKS1, hits give low values) of the same compound?
Answer: 0.984

Question: And the normalized growth (locus YLR357W, strain rsc2, hits give low values)?
Answer: 0.994

Question: And the normalized growth (locus YLR370C, strain arc18, hits give low values)?
Answer: 0.986

Question: And the normalized growth (locus YLR384C, strain iki3, hits give low values)?
Answer: 0.991

Question: And the normalized growth (locus YML120C, strain ndi1, hits give low values)?
Answer: 1

Question: What about the normalized growth (locus YMR058W, strain fet3, hits give low values) of the same compound?
Answer: 1

Question: What about the normalized growth (locus YMR125W, strain sto1, hits give low values) of the same compound?
Answer: 0.983

Question: What about the normalized growth (locus YMR129W, hits give low values) of the same compound?
Answer: 0.997

Question: And the normalized growth (locus YMR205C, strain PFK2, hits give low values)?
Answer: 0.986

Question: What about the normalized growth (locus YMR231W, strain pep5, hits give low values) of the same compound?
Answer: 0.999

Question: What about the normalized growth (locus YNL071W, strain lat1, hits give low values) of the same compound?
Answer: 0.993

Question: And the normalized growth (locus YNL183C, strain NPR1, hits give low values)?
Answer: 0.922

Question: And the normalized growth (locus YNL209W, strain ssb2, hits give low values)?
Answer: 0.993

Question: What about the normalized growth (locus YNL248C, strain rpa49, hits give low values) of the same compound?
Answer: 0.988

Question: What about the normalized growth (locus YNL322C, strain KRE1 (second series), hits give low values) of the same compound?
Answer: 0.985

Question: And the normalized growth (locus YNR049C, strain mso1, hits give low values)?
Answer: 0.99

Question: What about the normalized growth (locus YOR001W, strain rrp6, hits give low values) of the same compound?
Answer: 0.993

Question: And the normalized growth (locus YOR070C, strain gyp1, hits give low values)?
Answer: 0.996

Question: And the normalized growth (locus YOR080W, strain dia2, hits give low values)?
Answer: 0.977

Question: And the normalized growth (locus YOR083W, strain WHI5, hits give low values)?
Answer: 0.997

Question: What about the normalized growth (locus YOR106W, strain vam3, hits give low values) of the same compound?
Answer: 0.993

Question: What about the normalized growth (locus YOR231W, strain MKK1, hits give low values) of the same compound?
Answer: 0.97

Question: What about the normalized growth (locus YOR265W, strain rbl2, hits give low values) of the same compound?
Answer: 0.994

Question: And the normalized growth (locus YOR270C, strain vph1, hits give low values)?
Answer: 0.895

Question: And the normalized growth (locus YOR290C, strain snf2, hits give low values)?
Answer: 1.01

Question: What about the normalized growth (locus YPL051W, strain arl3, hits give low values) of the same compound?
Answer: 1

Question: And the normalized growth (locus YPL078C, strain atp4, hits give low values)?
Answer: 0.974

Question: What about the normalized growth (locus YPL106C, strain sse1, hits give low values) of the same compound?
Answer: 1

Question: And the normalized growth (locus YPL240C, strain hsp82, hits give low values)?
Answer: 1

Question: What about the normalized growth (locus YPL256C, strain CLN2, hits give low values) of the same compound?
Answer: 0.955
